Shiga inhibitor – blocks Shiga toxin action in Vero cells; Vero cells, Shiga toxin protein synthesis inhibition reporter; inhibition, % at 38.7 µM; 290,000 compounds, 9.2% hits; in the data active = inhibition mostly above about 28%, no sharp cut-off; inactive = mostly below about 43%
Pf growth 48h – P. falciparum growth inhibition at 48 hours (one generation); P. falciparum luciferase growth in erythrocytes, 48 h; Potency, µM (highest dose often 28.7 µM), actives largely listed as inhibitors; 310,000 compounds, 5.9% hits; AID 504832
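Here the parasites carry a stable luciferase gene and grow inside erythrocytes in Albumax-based RPMI medium with compound for one erythrocytic cycle. Activity is scored as loss of luminescent signal.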
CHX counter – counter-screen hit for Shiga toxin inhibitors, cycloheximide. cell reporter, cycloheximide protein synthesis inhibition counterscreen. max response, %. 300,000 compounds, 12% hits; in the data active = max response mostly above about 13%, no sharp cut-off; inactive = mostly below about 14%; also: read at 38.3 µM for the half of the compounds with a filed dose
Pf growth 96h – P. falciparum growth inhibition at 96 hours. P. falciparum luciferase reporter growth, 96 h. Potency, µM (highest dose often 28.7 µM), most hits filed as inhibitors. 320,000 compounds, 6.9% hits
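Two-generation exposure (96 h) targets delayed-death phenotype. Reporter parasites carrying integrated firefly luciferase, in red cells at 2% hematocrit and 0.05% parasitemia final, kept at 37 C, 5% CO2; luminescence loss indicates inhibition.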
SARS PLP yeast – inhibitors of SARS-CoV papain-like protease in yeast | S. cerevisiae expressing SARS-CoV PLpro, growth rescue | Potency, µM (top dose mostly 32.9 µM), actives largely listed as activators | 330,000 compounds, 0.19% hits | AID 485353; calls by dose curve; also: nearly all actives have a fitted effect of over 55% in size
NS1 function inh – blocks influenza NS1 protein function; AID 2326; 270,000 compounds, 0.4% hits; Potency, µM (titrated, usually from 46.1 µM); calls by dose curve; also: actives are rising curves; nearly all actives have a fitted effect of over 50% in size
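Recovery from NS1-induced slow growth read by OD600 in budding yeast switched to galactose assay medium (pH 6.0, -URA) at 1:100 dilution. Compound 23 nl per well; the matching strain lacking NS1 serves as control.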
Numbers stand for hits; - = inactive; ? = inconclusive; . = not tested or not shown; ! = repeats disagree. Most compounds without a hit are left out; they make up all but 21% or so of the library. Unless noted, calls follow the shape of the dose curve; as a rule, active = well fitted inhibition curve with a large enough effect; inconclusive = small, poorly fitted or top-dose-only effect, or another doubt; inactive = no such curve, though single readings can be large or run the other way.

SMILES	Shiga inhibitor	Pf growth 48h	CHX counter	Pf growth 96h	SARS PLP yeast	NS1 function inh
O=S(=O)(c1ccccc1)[C@@]1(c2ccccc2)C[C@@H]2ON=C(c3cccc(-c4ccccc4)c3)[C@@H]2C1	.	7.38µM	.	?	-	.
CC(C)(O)C(=O)NN(Cc1ccccc1)c1ccccc1	33	-	28	-	-	-
Nc1nc(Nc2ccccc2)nc(NCc2ccco2)c1[N+](=O)[O-]	-	?	-	?	-	-
CC1C(=O)N2CCCc3cc(S(=O)(=O)N4CCN(c5cccc(Cl)c5)CC4)cc1c32 (stereo not given)	.	?	.	?	-	.
COc1ccccc1Oc1coc2cc(OCC(N)=O)ccc2c1=O	-	-	-	-	-	-
CCc1cc(-c2[nH]ncc2-c2ccc([N+](=O)[O-])cc2)c(O)cc1OC	-	4.65µM	-	-	-	-
C=CCN(C(=O)Nc1ccccc1)C1CC(=O)N(c2ccc(OC)cc2)C1=O (stereo not given)	-	-	-	12µM	-	-
CC(C)C(c1nnnn1C1CCCC1)N1CCCCC1 (stereo not given)	-	.	-	14.7µM	-	-
Cc1nn(-c2ccccc2)c2c1C(O)n1c(nc3ccccc31)S2 (stereo not given)	-	1.65µM	-	-	-	-
CCN1CCN(c2cc(C)c3cc(NC(=S)N4CC(C)CC(C)C4)ccc3n2)CC1 (stereo not given)	-	?	-	?	-	-
Cc1ccc2nc(N(CCCN(C)C)C(=O)c3ccc4c(c3)CCCC4)sc2c1	-	10µM	-	1.9µM	-	-
CN1CCN(c2ccc(NC(=O)COc3ccc4ccccc4c3)cc2)CC1	-	?	-	-	-	-
CN(C(=O)CSc1nc2c(cnn2-c2ccccc2)c(=O)[nH]1)C1CCS(=O)(=O)C1 (stereo not given)	-	-	-	?	-	-
O=C(COC(=O)c1ccc2c(c1)S(=O)(=O)N=C1CCCCCN12)NCCc1ccc(F)cc1	-	-	-	-	-	-
Cc1ccc(NC(=O)CSc2n[nH]c(-c3ccco3)n2)cc1	-	-	28	-	-	-
Cc1nnc(NC(=O)c2nc(S(=O)(=O)Cc3ccccc3C)ncc2Cl)s1	51.5	-	43.6	-	-	?
C[C@@H]1[C@@H](Sc2ccccc2)CC(=O)O[C@@H]1c1ccc(-c2ccccc2)cc1	81.8	.	63.1	.	.	.
CCN(CC)C(=O)c1ccc(-c2nnc(Nc3ccc(C(=O)N(C)C)cc3)c3ccccc23)cc1	-	5.9µM	-	-	-	-
CC12CCC(C(=O)Nc3ccccc3)(C(Br)C1=O)C2(C)C (stereo not given)	-	-	-	?	-	-
CC1CCCCN1S(=O)(=O)c1ccc(S(=O)(=O)N(Cc2ccccc2)Cc2ccco2)cc1 (stereo not given)	-	10µM	-	10µM	-	-
NC12CC3CC(C1)CC(O)(C3)C2	-	-	-	10µM	-	-
Oc1ccccc1-c1cc(-c2ccc(F)cc2)n[nH]1	.	-	30.5	?	-	-
O=C1c2ccccc2CCC12N=NCC2c1ccc(Cl)cc1 (stereo not given)	-	10.4µM	-	?	-	-
c1cncc(C(c2nnnn2C2CCCCC2)N2CCCCC2)c1 (stereo not given)	-	14.7µM	-	-	-	-
C=CCn1c(SCC(=O)Nc2ccc(O)cc2)nc2sc(CC)cc2c1=O	-	?	-	?	-	-
SMILES	Shiga inhibitor	Pf growth 48h	CHX counter	Pf growth 96h	SARS PLP yeast	NS1 function inh
CCOc1ccccc1-c1nc2c(C(C)(C)C)nn(C)c2c(=O)[nH]1	-	-	-	-	-	-
Cc1cccc(N=C2NC(=O)/C(=C/c3cccn3C)S2)c1	52	?	27	?	-	-
CCOCCCNC(=O)CN1N=C(c2ccc(C)cc2)CCC1=O	-	-	-	-	-	-
CCOP(=O)(OCC)c1nc(-c2cccc([N+](=O)[O-])c2)oc1N1CCCCC1	-	-	-	?	-	.
O=C(CCl)Nc1cccc(S(=O)(=O)N2CCCCCC2)c1	-	6.6µM	-	5.2µM	-	-
Cc1ccc(C(C)C)c(OCC(=O)N2CCN(c3ncccn3)CC2)c1	.	?	.	-	-	.
CC1(C)[C@@H]2CC[C@@](C)(C2)[C@H]1OC(=O)c1ccccc1C(=O)O	.	.	.	.	.	-
Nc1sc2c(c1C(=O)NC1CC1)CCCC2	.	.	.	.	-	.
O=C(CC(CC(=O)c1ccccc1)C(=O)O)c1ccccc1	-	.	-	-	-	-
COc1cccc(NC(=O)C(=O)N/N=C/c2ccc3c(c2)OCO3)c1	-	-	26	10µM	-	-
O=C(O)c1cc(-c2ccc(Cl)c(Cl)c2)n(-c2ccc(F)cc2)n1	-	.	-	-	-	-
Cc1ccc(NC(=S)Nc2ccc3cn[nH]c3c2)c(C)c1	-	-	-	-	-	.
COc1nc(N/N=C/c2ccc(C)cc2)nc(N2CCCCC2)n1	-	-	-	-	-	-
COc1ccc(C(=O)NC(=S)NC(C)C)cc1Br	64.8	-	23.2	?	-	-
COc1cc(OC)cc(C(=O)NCC2CCCN(C(=O)c3oc(C)cc3C)C2)c1 (stereo not given)	-	-	-	?	-	-
O=C(NC(=O)c1ccc(Cl)cc1)Nc1ccc(-c2cnco2)cc1	-	-	-	-	-	-
CN(C)S(=O)(=O)c1cccc(NC(=O)CN2C(=O)NC(CCc3ccccc3)C2=O)c1 (stereo not given)	-	?	-	-	-	-
O=C(Nc1ccc(N2CCN(Cc3ccccc3)CC2)cc1)c1ncn[nH]1	-	5.9µM	-	.	-	-
O=C(O)[C@@H]1CCN(Cc2oc(CO)cc(=O)c2O)C1	.	.	.	.	.	-
CCC(C)NC(=O)CN(c1cc(C)cc(C)c1)S(=O)(=O)c1c(C)[nH]c(=O)[nH]c1=O (stereo not given)	-	?	-	-	-	-
O=C(N/N=C/c1ccco1)c1ccc(Br)o1	67.0	-	25.1	-	-	-
CC1(C)Cc2c(cnn2-c2ccc(F)cc2)C(NC(=O)c2ccoc2)C1 (stereo not given)	-	-	-	?	-	-
COc1ccc(OCC(=O)N/N=C2/C=C(C)CC2)cc1	-	?	-	?	-	-
CCOc1ccc2nc(N(CCN(C)C)C(=O)c3ccc4c(c3)CCCC4)sc2c1	-	-	-	?	-	-
Cc1ccccc1Nc1nc(-c2ccccc2)c(C(=O)Nc2cccnc2)s1	-	-	16	?	-	-
SMILES	Shiga inhibitor	Pf growth 48h	CHX counter	Pf growth 96h	SARS PLP yeast	NS1 function inh
COc1ccc(NC(=O)CCC(=O)NCc2ccco2)c([N+](=O)[O-])c1	-	-	-	-	-	-
CCC(=O)Nc1nc(C)c(-c2csc(Nc3ccccn3)n2)s1	103.1	-	33.2	-	-	.
CCC1Oc2ccccc2C(=O)N(CC(=O)c2ccc3c(c2)OCCO3)C1=O (stereo not given)	-	-	34.1	-	-	-
COc1ccc(C2c3[nH]c4ccccc4c3CCN2C(=O)Cc2nonc2C)c(F)c1 (stereo not given)	109	10µM	37	?	-	-
CCCOc1ccc(N2C(=O)CC(N(Cc3ccc(OC)cc3)C(=S)Nc3ccccc3)C2=O)cc1 (stereo not given)	-	?	25	?	-	-
Cc1ccc(S(=O)(=O)Nc2n[nH]nc2C(=O)NC2CCCCC2)cc1	-	-	-	-	-	.
COc1cccc2c(N/N=C/c3ccc(O)c(O)c3)cc(C)nc12	53.4	-	22.1	-	-	-

Source: PubChem (National Center for Advancing Translational Sciences (NCATS))
